# Screens: PubChem BioAssay, National Center for Advancing Translational Sciences (NCATS)
# IL1B secr inh = qHTS for Inhibitors of Inflammasome Signaling: IL-1-beta AlphaLISA Primary Screen; activity change, % at 57.5 µM; THP-1 LPS/ATP IL-1B secretion, AlphaLISA, 16 h; stronger effect = lower value; 360,000 compounds, 4.7% hits; in the data active = activity change below about -50%; inconclusive = mostly about -30% to -49%
#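 Secreted IL-1B measured by AlphaLISA bead assay after 16 h compound exposure of THP-1 cells; compounds (final up to 57.5 uM) added 1 h before LPS (250 ng/mL) and ATP (1.25 mM) stimulation; lower signal means less secretion.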
# TDP1 cell CPT = qHTS for Inhibitors of human tyrosyl-DNA phosphodiesterase 1 (TDP1): qHTS in cells in presence of CPT. chicken DT40 Tdp1-/-;hTDP1 cells + 20 nM CPT, ATP luminescence, 48 h. Potency, µM (highest dose often 46.2 µM), most hits filed as inhibitors. 420,000 compounds, 12% hits; also: nearly all actives have a fitted effect of over 55% in size
#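 Chicken DT40 Tdp1-/- cells stably complemented with human TDP1 were seeded at 400 cells/well in medium containing 20 nM camptothecin, exposed to pin-transferred compounds, and grown at 37 °C for at least 48 hr. Viability was read as ATP luminescence.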
# SW480 rereplic = A quantitative high throughput screen for small molecules that induce DNA re-replication in SW480 colon adenocarcinoma cells | AID 624297, 2012 | 340,000 compounds, 1.8% hits | SW480 DNA re-replication, Hoechst DNA content imaging, 48 h | Potency, µM (highest dose often 46.1 µM), most hits filed as activators; also: nearly all actives have a fitted effect of over 55% in size
#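 DNA re-replication was detected as more nuclei of elevated Hoechst intensity after 48 hr exposure to compound (23 nL pinned per well of 250 cells).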
# MCF10A rereplic = A quantitative high throughput screen for small molecules that induce DNA re-replication in MCF 10a normal breast cells; AID 624296, 2012; 350,000 compounds, 2.9% hits; MCF 10A DNA re-replication, Hoechst nuclear intensity, 48 h; Potency, µM (series often up to 46.1 µM), usual class: activators; also: nearly all actives have a fitted effect of over 50% in size
# DT40 TDP1 no CPT = qHTS for Inhibitors of human tyrosyl-DNA phosphodiesterase 1 (TDP1): qHTS in cells in absence of CPT | Potency, µM (top dose mostly 46.2 µM), hits mostly inhibitors | 420,000 compounds, 15% hits | DT40 Tdp1-/- hTDP1 cells, no CPT, ATP luminescence, 48 h; also: nearly all actives have a fitted effect of over 55% in size
#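 A cellular qHTS used chicken DT40 cells lacking endogenous Tdp1 but carrying stably transfected human TDP1. Compounds were applied without camptothecin, and cell growth kinetics were judged by ATP-dependent luminescence after ≥48 hr.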
# Chronic BCR inh = qHTS Assay to Find Inhibitors of Chronic Active B-Cell Receptor Signaling. ABC-DLBCL IkBa-CBG/CBR reporter, luminescence ratio, 4 h. Potency, µM (doses to about 46.1 µM), hits mostly inhibitors. 340,000 compounds, 0.05% hits. AID 493014, 2011; active = well fitted inhibition curve with a large enough effect in the signal ratio, with a control signal flat, not every such curve was filed as active; inconclusive = small, poorly fitted or top-dose-only effect, or effect the other way, or a change in a side signal; the % refers to the signal ratio
#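 Concentration-response series (up to 46 uM) were applied to TMD8 dual-reporter cells for 4 h at 37C with doxycycline. Green/red ratio, after filter-overlap correction, defined %Activity; red signal alone was normalised to basal cells and zero luminescence.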
# Hits are given with their value; i = inactive; ? = inconclusive; nt = not tested or not shown; [ ] = remark or other dose. Compounds with a hit are over-represented: about 19% of the library has one in this group of screens. Unless noted, calls follow the shape of the dose curve; as a rule, active = well fitted curve in the direction sought with a large enough effect; inconclusive = small, poorly fitted or top-dose-only effect, or another doubt; inactive = no such curve, though single readings can be large; an effect the other way counts as inactive or inconclusive.
SMILES,IL1B secr inh,TDP1 cell CPT,SW480 rereplic,MCF10A rereplic,DT40 TDP1 no CPT,Chronic BCR inh
CC(C)NC(=O)c1sc2nc(-c3cccs3)cc(-c3cccs3)c2c1N,i,i,?,3.7µM,i,i
COCCn1c(SCC(=O)Nc2sccc2C(N)=O)nc2cc(Cl)ccc2c1=O,-54.1,?,i,i,?,?
Cc1ccc(C)c(NC(=O)COc2coc(CN3CCc4ccccc4C3)cc2=O)c1,i,18.4µM,i,?,16.4µM,i
COc1ccc2[nH]c(O)c(N=O)c2c1,i,i,i,i,i,i
Cc1cc(NC(=O)CN2CCc3ccccc3C2)nc2c1c(=O)oc1ccccc12,i,20.6µM,i,?,18.4µM,?
CCc1nc2c(OCc3cc(Cl)cc(Cl)c3)cccn2c1N(C)C(=O)c1ccccc1F,-58,?,nt,nt,?,nt
CC(C)c1ccc(NC(=O)Cc2cn(C)c3ccccc23)cc1,i,i,i,i,16.4µM,?
CCC(=O)Nc1c(C)nn(-c2ccc(C)c(C)c2)c1C,i,i,i,i,i,?
O=C(CSc1nc2c(c(=O)[nH]1)CCC2)Nc1cccc(O)c1,nt,i,nt,nt,i,nt
CN(c1ccccc1)S(=O)(=O)c1ccc(C(=O)Nc2nnc(-c3ccc(F)cc3)o2)cc1,i,9.2µM,i,?,6.51µM,i
S=C1CC2CCCC(C2)N1 (configuration not stated),i,i,i,i,i,nt
COCCCNC(=O)c1cnn(-c2ccccc2Cl)c1C1CCN(C(=O)OC(C)(C)C)CC1,nt,?,nt,nt,i,nt
O=C1C=C(c2ccc(Cl)c(C(F)(F)F)c2)C[C@@H](c2ccc3c(c2)OCO3)C1,i,?,i,i,?,i
COc1ccc(OC)c(S(=O)(=O)N2CCC(C(=O)N(C)Cc3ccccc3)CC2)c1,i,?,i,i,?,i
OCCC1CN(Cc2cccc(-n3cccn3)c2)CCN1Cc1ccccc1 (configuration not stated),i,i,i,i,i,i
CCOC(=O)c1cnc2ccc(C(=O)OC)cc2c1Nc1ccc(OCc2ccccc2Cl)cc1,nt,i,nt,nt,?,nt
CC(NC(=O)COC(=O)C1CCCCC1)c1ccccc1 (configuration not stated),i,i,i,i,i,i
Cc1ccc(-n2nc3c(N4CCC(C(=O)NCc5ccc(C)o5)CC4)nnc(C)c3c2C)cc1,i,23.1µM,i,i,?,i
Cc1ccc(Cc2c(-c3ccc(F)cc3)nc3ccc(Cl)cn23)cc1,i,?,nt,nt,?,nt
CC(=O)N1CCC(C(=O)N2CCN(S(=O)(=O)c3ccc(F)cc3)CC2)CC1,i,i,i,i,18µM,i
CCOC(=O)c1cnc2ccc(Cl)cc2c1NCCN(C)C,i,i,i,i,?,i
COc1ccccc1CN1CCC2(CC1)CCN(C(=O)c1csnn1)CC2,nt,i,nt,nt,i,nt
COc1cc2c(cc1OC)C1=NC(=O)CN1C(SCc1ccccc1)=N2,i,18µM,i,i,9.2µM,i
COc1cccc(CN2CCCCC2C(=O)O)c1 (configuration not stated),i,i,i,i,i,i
O=C(NCCN1CCC(Cc2ccccc2)CC1)C1CCN(S(=O)(=O)N2CCC3(CC2)OCCO3)CC1,i,15µM,i,i,18µM,i
SMILES,IL1B secr inh,TDP1 cell CPT,SW480 rereplic,MCF10A rereplic,DT40 TDP1 no CPT,Chronic BCR inh
O=C1c2ccccc2C(=O)c2c1ccc(C(=O)N1CCCCC1)c2NCCO,i,?,i,i,?,i
COc1cc(S(=O)(=O)N2CCn3cccc3C2C)ccc1NC(C)=O (configuration not stated),i,i,i,i,i,i
COC(=O)N1CCC[C@@]2(CCN(Cc3cc(C(F)(F)F)cc(C(F)(F)F)c3)C2)C1,nt,i,nt,nt,i,nt
COc1ccc2c(c1)OC(C)CN(CCNC(=O)c1cccc(N3CCNC3=O)c1)C2 (configuration not stated),nt,i[9.04 µM],nt,nt,i,nt
O=C(NC1CCCCC1)c1ccc(Cn2c(SCc3ccccc3F)nc3cccnc32)cc1,nt,?,nt,nt,16µM,nt
CCO[C@@H]1O[C@H](C(COCc2ccccc2)OCc2ccccc2)[C@H](OCc2ccccc2)[C@H]1O (some centres not stated),nt,11µM,nt,nt,?,nt
CSc1ccc(C(O)c2ncc(-c3ccccc3F)[nH]2)cc1 (configuration not stated),i,29µM,nt,nt,?,nt
C[C@@H]1CCC2[C@@H](C)[C@@H](O)O[C@@H]3O[C@@]4(C)CC[C@@H]1[C@@]23OO4 (some centres not stated),nt,0.041µM,?,i,0.094µM,nt
CC(=O)c1cc(-c2ccccc2)n(CCC(=O)Nc2ccc(C(C)C)cc2)c1C,nt,8.2µM,nt,nt,5.8µM,?
Fc1ccc(-c2cc(-c3ccccc3)c3c(n2)-c2cc(F)ccc2OC3)cc1,nt,i,nt,nt,i,nt
CCCN1CCN(CC2=C(C(=O)OCC)C(c3cccc(OC)c3OC)NC(=O)N2)CC1 (configuration not stated),nt,i,nt,nt,i,nt
COc1ccccc1C(=O)NNC(=O)c1ccc(Br)cc1,i,i,i,?,i,?
Cc1nc2c(-c3ccccc3)c(C)nn2c(C)c1CCC(=O)NC(C)CCc1ccco1 (configuration not stated),?,12µM,i,i,9.2µM,i
CS(=O)(=O)N(CC(=O)Nc1ccc2c(c1)OCO2)c1ccccc1,i,i,i,21µM,i,i
Cc1ccc([C@@]2(OC(=O)c3ccccc3)C(=O)N(C(=O)OC(C)(C)C)c3ccccc32)cc1,i,i,nt,nt,i,nt
CCc1nn2c(-c3ccccc3OC)ccnc2c1-c1ccc(F)cc1,nt,23µM,nt,nt,?,nt
c1ccc(C[n+]2cccc3c4ccccc4ccc32)cc1,-60,3.7µM,i,?,3.7µM,i
